Compounds with a hit are over-represented: about 19% of the library has one in this group of screens.
Pf growth 96h – P. falciparum growth inhibition at 96 hour, primary screen for plastid delayed-death inhibitors | 320,000 compounds, 6.9% hits | P. falciparum luciferase reporter growth, 96 h | Potency, µM (top dose mostly 28.7 µM), actives largely listed as inhibitors | AID 504834
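P. falciparum expressing integrated firefly luciferase grown in erythrocytes (2% hematocrit, 0.05% parasitemia final) with compounds for 96 hours at 37 C, 5% CO2. Growth inhibition read as loss of luminescence after adding luciferase detection reagent.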
Cycloheximide cs – counter-screen for Shiga toxin inhibitors: cycloheximide protein synthesis inhibition; AID 2314; max response, %; cell reporter, cycloheximide protein synthesis inhibition counterscreen; 300,000 compounds, 12% hits; in the data active means max response mostly above about 13%, no sharp cut-off; inactive means mostly below about 14%; further: read at 38.3 µM for the half of the compounds with a filed dose
Shiga inhibitor – Shiga toxin inhibition; Vero cells, Shiga toxin protein synthesis inhibition reporter; AID 2315; 290,000 compounds, 9.2% hits; inhibition, % at 38.7 µM; in the data active means inhibition mostly above about 28%, no sharp cut-off; inactive means mostly below about 43%
Marburg entry inh – inhibitors of Marburg virus binding or cell entry | AID 540276 | Marburg virus pseudotyped entry inhibition, cell reporter | 300,000 compounds, 1.8% hits | Potency, µM (titrated, usually from 37.8 µM), hits mostly inhibitors; calls by dose curve; tested in HEK293 cells
Lassa entry inh – blocks Lassa virus binding to or entry into cells. AID 540256. Lassa virus pseudotype entry inhibition, cell reporter. Potency, µM (series often up to 37.9 µM), usual class: inhibitors. 300,000 compounds, 1.2% hits; calls by dose curve; tested in HEK293 cells; further: nearly all actives have a fitted effect of over 50% in size
Pf growth 48h – P. falciparum growth inhibition at 48 hours (one generation). P. falciparum luciferase growth in erythrocytes, 48 h. Potency, µM (titrated, usually from 28.7 µM), most hits filed as inhibitors. 310,000 compounds, 5.9% hits
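Read-out is firefly luciferase luminescence from an integrated reporter in P. falciparum, so falling signal marks reduced parasite growth. Infected erythrocytes were at 2% hematocrit and 0.1% parasitemia (final) in Albumax-supplemented RPMI 1640.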
Each line names hits and unclear results; the compound was inactive in the other large screens; ! = not active in a repeat. Unless noted, the call rests on the fitted dose curve; in most records, active means well fitted inhibition curve with a large enough effect; inconclusive means small, poorly fitted or top-dose-only effect, or another doubt; inactive means no such curve, though single readings can be large or run the other way.

Cc1ccc(-c2noc(/C=C/c3ccccc3)n2)cc1	Cycloheximide cs 19.3, Lassa entry inh inconclusive
C/C(=N\NC(=O)c1ccncc1)c1cc2ccccc2o1	none
CCCc1ccc(C(C)NC(=O)c2cnccn2)cc1 (configuration not stated)	Pf growth 48h inconclusive
CCOC(=O)c1ccc(N=C2SC(C(=O)NC)CC(=O)N2Cc2ccc(F)cc2)cc1 (configuration not stated)	Pf growth 96h 1.7µM, Lassa entry inh inconclusive
C/C(=N\NC(=O)COc1cccc(C)c1)c1ccc2ccccc2c1O	Pf growth 96h 2.6µM, Pf growth 48h inconclusive (no result: Marburg entry inh, Lassa entry inh)
Cc1ccc(OCC(=O)N/N=C2\CC(=O)CC(C)(C)C2)c(Br)c1	Pf growth 96h 9.3µM, Lassa entry inh inconclusive
Cc1nc(CCNC(=O)CC2C(=O)NCCN2CC(C)(C)C)nc2c1CCC2 (configuration not stated)	none (no result: Pf growth 96h, Cycloheximide cs, Shiga inhibitor, Pf growth 48h)
COc1cc2cc(CN(CCc3cccc(C)c3)C(=S)NCCCN3CCOCC3)c(=O)[nH]c2cc1OC	Marburg entry inh 10µM, Lassa entry inh inconclusive, Pf growth 48h inconclusive
Cc1ccc(-c2nc3cc(N)ccc3o2)cc1Br	Pf growth 96h 4.7µM, Cycloheximide cs 39, Marburg entry inh inconclusive, Lassa entry inh inconclusive (no result: Shiga inhibitor)
Cc1nn(-c2ccccc2)c(Cl)c1C(=O)N1CCN(c2ncnc3c2cnn3-c2ccccc2)CC1	Pf growth 96h inconclusive, Marburg entry inh 13µM, Lassa entry inh 13µM, Pf growth 48h inconclusive
Cc1csc(N2CCc3ccccc32)n1	Cycloheximide cs 23, Marburg entry inh inconclusive, Lassa entry inh inconclusive
O=C1N=c2ccccc2=NC1C(=O)c1ccccc1 (configuration not stated)	none (no result: Pf growth 96h, Cycloheximide cs, Shiga inhibitor, Lassa entry inh, Pf growth 48h)
N/C(=N\N=C\c1ccc([N+](=O)[O-])cc1)c1nonc1N	Cycloheximide cs 51, Shiga inhibitor 91
NCC(O)C1CCCCCCC1 (configuration not stated)	Marburg entry inh 7.1µM! (no result: Pf growth 96h, Cycloheximide cs, Shiga inhibitor, Pf growth 48h)
O=C(NCC1CCCO1)c1nc2c(nnn2Cc2ccccc2Cl)c(=O)[nH]1 (configuration not stated)	Pf growth 96h 13µM
CC(C)c1ccccc1NC(=S)NC(C)c1ccccc1 (configuration not stated)	Pf growth 96h inconclusive, Marburg entry inh inconclusive, Pf growth 48h inconclusive
CN(Cc1ccccc1)C(=O)CC(=O)N(C)Cc1ccccc1	Cycloheximide cs 27, Shiga inhibitor 52, Marburg entry inh inconclusive
COc1ccc(NC(=O)CCSCCC(=O)Nc2ccc(OC)cc2OC)c(OC)c1	Pf growth 96h inconclusive
Cc1ccc(NC(=O)CC2Nc3ccccc3NC2=O)cc1C (configuration not stated)	none (no result: Pf growth 96h, Cycloheximide cs, Shiga inhibitor, Pf growth 48h)
NS(=O)(=O)c1ccc(N/N=C/c2ccncc2)cc1	Pf growth 96h inconclusive, Pf growth 48h 6.6µM
S=C(Nc1ccc2nc(-c3ccccn3)c(-c3ccccn3)nc2c1)N1CCCCCC1	Pf growth 48h inconclusive
COC(=O)c1sccc1N/N=C/c1cccc(Oc2ccccc2)c1	Cycloheximide cs 39.6, Shiga inhibitor 38.3, Lassa entry inh inconclusive
COCCN(C(=S)Nc1ccccc1C)C(C)c1cccs1 (configuration not stated)	none
COC(=O)C1=C(C)N(Cc2ccccc2)C(=NCCc2ccccn2)N[C@H]1c1cccc(F)c1	Pf growth 96h 8.28µM, Pf growth 48h 11.7µM (no result: Marburg entry inh, Lassa entry inh)
S=C1NCN(Cc2cccnc2)CN1	none
F[Si-2](F)(F)(F)(F)F	none (no result: Cycloheximide cs, Shiga inhibitor, Marburg entry inh, Lassa entry inh)
CC1CCc2cc(F)ccc2N1C(=O)CSc1nnc2c3ccccc3n(C)c2n1 (configuration not stated)	Pf growth 96h inconclusive, Pf growth 48h inconclusive
Cc1ccc(/C=N/NC(=S)NC2CCS(=O)(=O)C2)cc1 (configuration not stated)	Pf growth 96h inconclusive, Pf growth 48h inconclusive
COc1ccc(OC)c(NC(=O)CN2CCC(NC(=O)c3ccccc3C)CC2)c1	none (no result: Marburg entry inh, Lassa entry inh)
CCOC(=O)/C=C1\SCC(=O)N1CC(=O)NC12CC3CC(CC(C3)C1)C2	Lassa entry inh inconclusive (no result: Pf growth 48h)
Cc1cccc(C)c1NC(=O)CN(C)C(=O)C(c1ccccc1)c1ccccc1	none
O=C(NNC(=O)c1sc2cccc(Cl)c2c1Cl)Nc1ccccc1	none
Cc1ccccc1N1C(=O)CSC1=C(C#N)C#N	none (no result: Lassa entry inh)
Brc1cccc2sc(N3CCCC3)nc12	Cycloheximide cs 34
Nc1nonc1-n1nnc(C(=O)N/N=C/C=C/c2ccccc2)c1CSC1=NCCS1	Pf growth 96h inconclusive, Cycloheximide cs 17, Shiga inhibitor 43, Marburg entry inh inconclusive, Lassa entry inh inconclusive, Pf growth 48h inconclusive
O=C(Nc1nc2ccccc2s1)c1ccc(N2CCCCC2)c([N+](=O)[O-])c1	Pf growth 96h inconclusive, Cycloheximide cs 44.9, Shiga inhibitor 102.4, Marburg entry inh inconclusive, Lassa entry inh inconclusive
O=C(/C=C/c1ccccc1)Oc1cccc2cccnc12	Pf growth 96h 3.7µM, Pf growth 48h 4.7µM (no result: Marburg entry inh, Lassa entry inh)
CC(C)c1cccc(C(C)C)c1NC(=O)COC(=O)C1CCC1	none (no result: Cycloheximide cs, Shiga inhibitor)
COc1ccc(C(=O)c2c(C)oc3ccc(O)c(CN4CCOCC4)c23)cc1	Marburg entry inh 20.6µM, Lassa entry inh inconclusive (no result: Pf growth 48h)
Cc1ccc2[nH]c(=O)c(CN(Cc3ccc4c(c3)OCO4)Cc3nnnn3C3CCCC3)cc2c1	Marburg entry inh inconclusive, Lassa entry inh 3.5µM, Pf growth 48h 10µM
O=C(CCc1nnc(CCCc2ccccc2)o1)N1CCCCCC1	Cycloheximide cs 32, Shiga inhibitor 87 (no result: Marburg entry inh, Lassa entry inh)
Cc1onc(-c2ccccc2)c1CNC(=O)Nc1ccc(C(F)(F)F)cc1	Pf growth 96h 4.1µM, Marburg entry inh inconclusive, Lassa entry inh inconclusive, Pf growth 48h 6.6µM
COc1ccc2c(c1)C(C)=CC(C)(C)N2S(=O)(=O)c1ccc(Br)cc1	Marburg entry inh inconclusive, Lassa entry inh inconclusive, Pf growth 48h 9.28µM
N#CC1=C2SCN(Cc3ccccc3)CN2C(=O)CC1c1cccs1 (configuration not stated)	none (no result: Marburg entry inh, Lassa entry inh, Pf growth 48h)
COc1ccc(NC(=O)c2cc(-c3ccc(C)c(C)c3O)n[nH]2)cc1Cl	Pf growth 96h inconclusive, Pf growth 48h inconclusive
COc1ccc(C(C)=O)cc1CSCCC(=O)O	none
Cc1cccc(NC(=O)/C(C#N)=C\c2cc(C)n(-c3ccc(C(=O)O)cc3)c2C)c1	Pf growth 96h inconclusive (no result: Marburg entry inh, Lassa entry inh)
CCn1c(-c2ccc3ncccc3c2)n[nH]c1=S	none
O=c1cc(CN2CCN(S(=O)(=O)c3ccc(Cl)cc3)CC2)nc2sc(-c3ccccc3F)nn12	none (no result: Pf growth 96h, Cycloheximide cs, Shiga inhibitor, Marburg entry inh, Pf growth 48h)
CCCCCCN(C(=O)CCCCCN1C(=O)NC(c2ccc(-c3ccccc3)cc2)C(C(=O)OCc2ccccc2)=C1C)C(C(=O)NCCCC)c1ccc(-c2ccccc2)cc1 (configuration not stated)	Pf growth 96h 0.26µM, Pf growth 48h 0.83µM (no result: Marburg entry inh, Lassa entry inh)
CSCCC(C(=O)N1CC2(C)CC1CC(C)(C)C2)N1C(=O)c2ccccc2C1=O (configuration not stated)	Pf growth 96h 13µM, Marburg entry inh inconclusive
O=C(/C=C/Nc1cccc(C(F)(F)F)c1)c1ccco1	Cycloheximide cs 39, Shiga inhibitor 80, Marburg entry inh inconclusive, Lassa entry inh inconclusive
COc1cc(/C=C2/C(=N)N3C(=NC2=O)SN=C3S(C)(=O)=O)ccc1OS(=O)(=O)c1ccccc1	Pf growth 96h inconclusive, Shiga inhibitor 45 (no result: Marburg entry inh, Lassa entry inh)
CCN(CC)c1nc2c(c(=O)n(C)c(=O)n2C)n1CCCc1ccccc1	Pf growth 48h inconclusive (no result: Marburg entry inh, Lassa entry inh)
COc1ccc(CCNC(=O)c2ccc3c(c2)CCN3S(C)(=O)=O)cc1	none (no result: Pf growth 96h, Cycloheximide cs, Shiga inhibitor, Pf growth 48h)

Bioassay records deposited in PubChem by National Center for Advancing Translational Sciences (NCATS).
